Test results: PubChem BioAssay
Calls of active or inactive are those of the source. Unless noted, no rule for the calls is given here.

Assays:
[1] = anti-His antibody binders, primary screen, artefact control for SMM control protein annotation, biochemical, small-molecule microarray, 635 nm fluorescence (AID 1128); conditions: anti-His Alexa647 antibody binding, higher = more signal;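 also: score merges feature fluorescence with signal-to-noise for each printed compound spot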
[2] = system: Human papillomavirus type 1a E7 protein (residues 1-88); test: HPV1a E7 small-molecule binders, primary screen, biochemical, small-molecule microarray, residues 1-88, 635 nm (AID 1129); conditions: small-molecule microarray binding, fluorescence 635 nm; higher = more signal
[3] = biological target: Focal adhesion kinase 1 (Homo sapiens) (UniProt Q05397); test: small-molecule microarray binders of FAK, primary screen, biochemical, 635/667 nm fluorescence, BSA, DTT (AID 1130); conditions: PTK2 binding, 635 nm fluorescence, higher = more signal;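 also: composite of spot emission at 667 nm and signal to noise over triplicate slides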
Chain of Focal adhesion kinase 1 (Homo sapiens) (Q05397 whole entry, looked up): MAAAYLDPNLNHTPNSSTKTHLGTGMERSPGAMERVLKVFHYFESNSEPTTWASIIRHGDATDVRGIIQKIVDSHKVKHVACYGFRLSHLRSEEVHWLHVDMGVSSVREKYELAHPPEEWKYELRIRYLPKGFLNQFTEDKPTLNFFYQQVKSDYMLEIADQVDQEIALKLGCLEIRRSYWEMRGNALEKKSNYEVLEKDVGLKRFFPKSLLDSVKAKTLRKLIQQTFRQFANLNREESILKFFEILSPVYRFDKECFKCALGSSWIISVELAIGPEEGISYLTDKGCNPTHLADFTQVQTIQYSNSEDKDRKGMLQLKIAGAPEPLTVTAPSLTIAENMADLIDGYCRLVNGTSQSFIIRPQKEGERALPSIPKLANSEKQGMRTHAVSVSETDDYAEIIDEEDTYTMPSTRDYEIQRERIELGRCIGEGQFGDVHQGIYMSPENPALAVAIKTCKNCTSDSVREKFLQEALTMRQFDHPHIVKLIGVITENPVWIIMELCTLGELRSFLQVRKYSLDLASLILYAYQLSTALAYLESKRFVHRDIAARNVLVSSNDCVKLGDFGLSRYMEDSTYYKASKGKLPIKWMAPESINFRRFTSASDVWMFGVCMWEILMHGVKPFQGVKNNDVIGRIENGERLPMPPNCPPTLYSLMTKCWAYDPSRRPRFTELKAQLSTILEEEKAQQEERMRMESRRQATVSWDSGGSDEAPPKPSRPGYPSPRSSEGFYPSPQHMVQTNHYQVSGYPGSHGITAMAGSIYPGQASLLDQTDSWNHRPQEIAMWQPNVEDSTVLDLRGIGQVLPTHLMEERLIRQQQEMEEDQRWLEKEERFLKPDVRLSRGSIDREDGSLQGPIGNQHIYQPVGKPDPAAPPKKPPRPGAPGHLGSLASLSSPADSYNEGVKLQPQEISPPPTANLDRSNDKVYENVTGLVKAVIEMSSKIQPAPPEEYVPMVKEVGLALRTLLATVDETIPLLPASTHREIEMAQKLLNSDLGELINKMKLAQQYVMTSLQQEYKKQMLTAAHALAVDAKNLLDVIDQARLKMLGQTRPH

[4] = system: Fibrinogen (Alexa647-labelled); test: fibrinogen binders on compound microarrays, profiling panel, artefact control for SMM control-protein annotation, biochemical, small-molecule microarray, 635/667 nm fluorescence (AID 1131); conditions: fibrinogen-A647 binding fluorescence, higher = more signal;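 also: z-score merges 667 nm fluorescence with per-spot signal-to-noise over triplicate slides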
[5] = biological target: Follistatin (Homo sapiens) (UniProt P19883); test: follistatin binders on small-molecule microarrays, primary screen, biochemical, small-molecule microarray, 635/667 nm fluorescence (AID 1132); conditions: FST binding, 635 nm fluorescence, higher = more signal
Chain of Follistatin (Homo sapiens) (P19883 whole entry, looked up): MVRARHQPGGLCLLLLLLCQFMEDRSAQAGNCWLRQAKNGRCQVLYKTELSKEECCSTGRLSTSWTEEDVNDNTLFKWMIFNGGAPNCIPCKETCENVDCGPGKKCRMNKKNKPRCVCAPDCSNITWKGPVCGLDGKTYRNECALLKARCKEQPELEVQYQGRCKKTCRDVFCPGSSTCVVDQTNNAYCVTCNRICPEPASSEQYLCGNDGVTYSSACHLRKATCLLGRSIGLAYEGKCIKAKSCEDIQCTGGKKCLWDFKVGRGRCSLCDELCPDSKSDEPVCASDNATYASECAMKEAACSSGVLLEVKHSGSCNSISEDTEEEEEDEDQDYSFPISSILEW

[6] = biological target: Fibroblast growth factor 2 (Homo sapiens) (UniProt P09038); test: FGF2 binders on small-molecule microarrays, primary screen, biochemical, small-molecule microarray, 635/667 nm fluorescence (AID 1133); conditions: small-molecule microarray binding, FGF2, fluorescence 635/667; higher = more signal
Chain of Fibroblast growth factor 2 (Homo sapiens) (P09038 whole entry, looked up): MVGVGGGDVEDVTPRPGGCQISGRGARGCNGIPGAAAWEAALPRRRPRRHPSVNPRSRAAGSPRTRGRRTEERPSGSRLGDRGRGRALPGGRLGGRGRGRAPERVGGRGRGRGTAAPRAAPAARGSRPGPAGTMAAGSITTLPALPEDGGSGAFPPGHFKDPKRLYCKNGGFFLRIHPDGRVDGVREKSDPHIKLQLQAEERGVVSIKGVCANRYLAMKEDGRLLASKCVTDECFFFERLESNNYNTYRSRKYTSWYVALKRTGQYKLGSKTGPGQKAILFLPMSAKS

[7] = mitochondrial membrane potential change in A549 cells, profiling panel, cell-based, JC-1 fluorescence, basal, 24 h, 100 nL (AID 1138); conditions: higher = more signal;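 also: A549 lung adenocarcinoma cells under basal conditions with no added stimulus; test concentration not given here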
Lefty1 = Lefty1 binders on small-molecule microarrays, primary screen, biochemical, small-molecule microarray, 635/667 nm fluorescence (AID 1139); conditions: small-molecule microarray binding, fluorescence 635/667; higher = more signal
[8] = system: wheat germ agglutinin (Triticum aestivum), Alexa647-labelled; test: wheat germ agglutinin binders on compound microarrays, profiling panel, artefact control for SMM control-protein annotation, biochemical, small-molecule microarray, 635/667 nm fluorescence (AID 1140); conditions: WGA-A647 binding, 635 nm fluorescence, higher = more signal;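 also: score merges 667 nm feature emission with signal to noise over triplicate slides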
[9] = biological target: Luciferin 4-monooxygenase (Photinus pyralis) (UniProt P08659); test: firefly luciferase enzyme inhibitors, primary screen, biochemical, luminescence, purified enzyme, 2006 set (AID 1141); conditions: SteadyGlo luminescence, 30 min, higher = more signal, called active from +8 up or from −8 down;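 also: cell-free assay with purified firefly luciferase at 100 ng per well in PBS; test concentration not given here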
Chain of Luciferin 4-monooxygenase (Photinus pyralis) (P08659 whole entry, looked up): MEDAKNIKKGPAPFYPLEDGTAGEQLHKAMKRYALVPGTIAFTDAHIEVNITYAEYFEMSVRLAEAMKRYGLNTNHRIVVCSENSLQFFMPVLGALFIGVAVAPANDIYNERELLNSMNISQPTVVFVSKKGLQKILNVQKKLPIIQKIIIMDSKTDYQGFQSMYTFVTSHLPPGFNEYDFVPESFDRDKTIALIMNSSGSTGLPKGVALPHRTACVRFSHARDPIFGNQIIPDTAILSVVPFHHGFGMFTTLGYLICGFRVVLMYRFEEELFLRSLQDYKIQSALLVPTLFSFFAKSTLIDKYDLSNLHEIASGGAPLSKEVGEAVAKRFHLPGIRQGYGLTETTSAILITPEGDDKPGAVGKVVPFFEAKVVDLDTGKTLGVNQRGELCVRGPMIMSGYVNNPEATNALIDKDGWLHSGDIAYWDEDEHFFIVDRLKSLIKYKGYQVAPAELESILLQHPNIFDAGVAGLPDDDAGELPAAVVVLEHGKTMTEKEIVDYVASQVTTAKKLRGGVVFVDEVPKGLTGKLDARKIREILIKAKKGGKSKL

[10] = system: Wnt5a (protein binding on small-molecule microarray); test: Wnt5a binders on small-molecule microarray, primary screen, biophysical, 635/667 nm fluorescence (AID 1142); conditions: 635 nm fluorescence, higher = more signal;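 also: fluorescence read at 667 nm with signal to noise per printed feature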
[11] = cell viability in Huh7 cells, primary screen, cytotoxicity control for HCV replication inhibitor project, CellTiter-Glo luminescence, basal, 48 h (AID 1143); conditions: Huh7 HCV replicon, higher = more signal, called active from +8 up or from −8 down;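 also: Huh7 hepatoma cells carrying a hepatitis C replication reporter with no stimulus; test concentration not given here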
[12] = P. aeruginosa biofilm formation inhibitors, primary screen, PAO1 strain, BacTiter-Glo luminescence, LB-PBS (AID 1144); conditions: 12 h, higher = more signal
[13] = CREB reporter modulators without forskolin, primary screen, cell-based, PC12, CRE-LacZ reporter, unstimulated (AID 1145); conditions: no forskolin, luminescence, 4.5 h, higher = more signal, called active from +8 up or from −8 down
[14] = CREB reporter modulators under forskolin, primary screen, cell-based, PC12, CRE-LacZ reporter, forskolin-stimulated (AID 1146); conditions: luminescence, 4.5 h, higher = more signal, called active from +8 up or from −8 down;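 also: PC12 cells with 6xCRE LacZ reporter stimulated by forskolin 10 µM; beta-galactosidase reporter signal reflecting CREB driven transcription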
[15] = biological target: Streptavidin (Streptomyces avidinii) (UniProt P22629); test: streptavidin binders on small-molecule microarray, primary screen, artefact control for SMM compound annotation, biophysical, 635/667 nm fluorescence (AID 1147); conditions: streptavidin binding, higher = more signal;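 also: signal reflects streptavidin binding to arrayed compounds as a control protein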
Chain of Streptavidin (Streptomyces avidinii) (P22629 whole entry, looked up): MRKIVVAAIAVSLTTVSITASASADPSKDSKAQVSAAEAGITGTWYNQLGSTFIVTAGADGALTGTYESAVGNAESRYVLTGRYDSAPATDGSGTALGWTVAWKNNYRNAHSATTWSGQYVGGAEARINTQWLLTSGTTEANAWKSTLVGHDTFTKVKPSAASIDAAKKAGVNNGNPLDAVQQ

[16] = small-molecule binders of probe aInhba, primary screen, biochemical, small-molecule microarray, 635/667 nm fluorescence (AID 1148); conditions: higher = more signal;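 also: score merges 667nm spot fluorescence with signal-to-noise for antibody binding to printed compounds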
Torsin-1A (Homo sapiens) [17] = biological target: Torsin-1A (Homo sapiens) (UniProt O14656); test: torsin A binders from cell lysate, primary screen, small-molecule microarray, wild-type, 635/667 nm (AID 1149); conditions: COS7 hTOR1A-WT lysate, 635 nm fluorescence, higher = more signal
Chain of Torsin-1A (Homo sapiens) (O14656 whole entry, looked up): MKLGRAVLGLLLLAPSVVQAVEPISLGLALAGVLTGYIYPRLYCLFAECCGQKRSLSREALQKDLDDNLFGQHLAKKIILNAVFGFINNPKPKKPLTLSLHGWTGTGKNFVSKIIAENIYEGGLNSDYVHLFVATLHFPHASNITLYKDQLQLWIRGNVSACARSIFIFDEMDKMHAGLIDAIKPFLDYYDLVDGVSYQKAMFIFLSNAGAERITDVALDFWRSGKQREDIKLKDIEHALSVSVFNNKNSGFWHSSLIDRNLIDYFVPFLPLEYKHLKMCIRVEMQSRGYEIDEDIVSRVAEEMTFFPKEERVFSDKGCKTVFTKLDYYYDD

Torsin-1A (Homo sapiens) [18] = biological target: Torsin-1A (Homo sapiens) (UniProt O14656); test: small-molecule binders of mutant TOR1A in lysate, primary screen, cell lysate, small-molecule microarray, COS7 lysate, 635/667 nm fluorescence (AID 1150); conditions: COS7 hTOR1A mutant lysate, 635 nm fluorescence, higher = more signal;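 also: score pools 667 nm emission and signal to noise measuring lysate protein binding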
[19] = system: Sonic hedgehog protein (Shh); test: small-molecule binders of Shh protein, primary screen, biochemical, small-molecule microarray, 635/667 nm fluorescence (AID 1151); conditions: small-molecule microarray binding, 635 nm fluorescence; higher = more signal;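 also: Shh protein binding to compounds spotted on small-molecule microarray slides; score combines spot fluorescence intensity with signal-to-noise across triplicate slides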

| Structure (SMILES) | composite z-score [1] | composite z-score [2] | composite z-score [3] | composite z-score [4] | composite z-score [5] | composite z-score [6] | z-score [7] | composite z-score (Lefty1) | composite z-score [8] | z-score [9] | composite z-score [10] | z-score [11] | z-score [12] | z-score [13] | z-score [14] | composite z-score [15] | composite z-score [16] | composite z-score (Torsin-1A (Homo sapiens) [17]) | composite z-score (Torsin-1A (Homo sapiens) [18]) | composite z-score [19] |
| --- | --- | --- | --- | --- | --- | --- | --- | --- | --- | --- | --- | --- | --- | --- | --- | --- | --- | --- | --- | --- |
| CCCCC(=C=CC[C@@H](O)c1ccccc1OCCO)CCO | -0.448 | -0.21 | -0.206 | -0.883 | 0.531 | -0.397 | 1.25 | 0.036 | 0.177 | -1.85 (inactive) | -0.235 | -0.717 (inactive) | -0.0652 (inactive) | 17.8 (active) | 0.905 (inactive) | -0.488 | 0.0173 | -0.873 | 0.286 | 0.134 |
| O=C1C2C=CC(C(O)c3c(F)cccc3Cl)N(Nc3ccccc3)C2C(=O)N1c1ccccc1 (stereo not given) | 0.397 | 1.26 | 0.471 | 1.03 | 1.24 | -0.0407 | 0.555 | 0.464 | 0.816 | 0.429 (inactive) | 0.422 | -0.165 (inactive) | -0.48 (inactive) | 0.0535 (inactive) | -0.0349 (inactive) | 1.1 | 0.153 | 0.463 | 0.836 | -0.104 |
| O=C1O[C@@H](c2ccccc2)[C@@H](c2ccccc2)N2[C@@H](c3ccccc3OCCO)[C@]3(C(=O)Nc4ccc(C#CC5=CCCCC5)cc43)[C@@H](C(=O)Nc3nc4ccccc4s3)[C@H]12 | 0.353 | 1.17 | 0.0358 | 0.843 | 1.12 | 0.885 | -2.22 | 0.781 | 0.622 | -0.959 (inactive) | 0.799 | -4.3 (inactive) | -1.15 (inactive) | -0.191 (inactive) | 0.447 (inactive) | 1.1 | 0.0516 | -0.271 | 0.335 | 0.988 |
| C=C[C@H](COC(C)=O)N(C(=O)OC(C)(C)C)S(=O)(=O)c1ccc(Br)cc1 | 1.7 | 0.851 | 0.461 | -0.296 | 0.867 | 0.433 | 0.671 | 0.65 | 0.233 | -1.57 (inactive) | 0.77 | -0.121 (inactive) | -0.41 (inactive) | 0.652 (inactive) | 1.66 (inactive) | 0.304 | 0.898 | 0.446 | 0.31 | 0.457 |
| C[C@@]1([C@@H](NC(=O)c2ccccc2)c2ccc(-c3ccccc3)cc2)C[C@H]1C1CCCCC1 | -1.28 | -0.202 | 0.327 | -0.695 | -0.548 | -1 | -0.507 | -0.848 | 0.519 | 1.32 (inactive) | 0.367 | 0.147 (inactive) | -0.232 (inactive) | 0.201 (inactive) | 0.957 (inactive) | 1.1 | 0.333 | 0.0627 | -0.0293 | -1.1 |
| COc1ccc([Si](C)(C)[C@H]2[C@H](CCO)O[C@@]3(C(=O)N(C)c4c(Br)cc(C)cc43)[C@@H]2C)cc1 | 0.494 | 0.969 | 0.295 | 0.15 | 0.675 | 0.425 | -1.69 | 0.486 | 0.773 | 0.481 (inactive) | -0.0092 | -8.05 (active) | -1 (inactive) | 15.2 (active) | -3.2 (inactive) | 0.0036 | -0.0523 | 1.15 | 0.105 | 1.29 |
| COC(=O)[C@@]1(Cc2ccc(F)cc2)[C@H]2c3cc(C(=O)N4CCCC4)n(Cc4cc(C)n(C)n4)c3C[C@H]2CN1C(=O)c1ccccc1 | 1.85 | 1.26 | 1.03 | 1.01 | 0.392 | -0.47 | 0.0507 | -0.847 | 0.628 | 0.609 (inactive) | 0.639 | -2 (inactive) | -0.132 (inactive) | 0.583 (inactive) | 0.989 (inactive) | 1.65 | 0.32 | 0.0304 | 1.04 | -1.06 |
| COC(=O)c1c(CC[C@@H](CO)NC(=O)N[C@@H](C)Cn2cc(C3(O)CCCCC3)nn2)oc(C(C)=O)c1C(=O)OC | 2.77 | 1.12 | -0.262 | 0.747 | 1.22 | 1.29 | -1 | 1.66 | 0.696 | 0.599 (inactive) | 0.315 | -2.63 (inactive) | -1.04 (inactive) | 1.59 (inactive) | 0.214 (inactive) | 0.533 | 0.225 | 1.07 | 0.91 | 2.06 |
| C=CCOC(=O)[C@H]1[C@@H]2C(=O)O[C@@H](c3ccccc3)[C@@H](c3ccccc3)N2[C@@H](c2ccc(OCCOC(=O)[C@@H]3C[C@@H]4C(=O)N5CCC[C@H]5C(=O)N4[C@@H]3c3cccc(OCCO)c3)cc2)[C@]12C(=O)Nc1ccccc12 | 2.53 | 1.19 | 0.701 | 0.686 | 1.3 | 1.51 | -1.5 | 1.14 | 0.847 | -0.187 (inactive) | 0.537 | 0.0308 (inactive) | -0.0247 (inactive) | -0.675 (inactive) | 0.0527 (inactive) | -0.274 | 0.325 | 0.459 | 0.767 | 1.56 |
| CC(C)N1C(=O)[C@@]2(Cc3ccccc31)c1ccccc1C(=O)N(C1CCCCC1)[C@H]2c1ccc(CO)cc1 | -0.192 | 0.37 | -0.0723 | 0.193 | 1.33 | 0.254 | -0.958 | 0.958 | -0.01 | 1.11 (inactive) | 0.0034 | -0.8 (inactive) | -0.868 (inactive) | -0.141 (inactive) | 0.815 (inactive) | -0.169 | -0.0987 | -0.245 | 0.333 | 1.99 |
